4 compounds from PubChem BioAssay (NCI) can be followed below.

This is part of a sample that, as a whole, favours compounds with a hit. Of some 79,000 tested, about 15% had one in any assay. Values without a mark were called inactive. Activity calls are given as the source filed them. No stated cut-off is given here; in the data, active means growth inhibition above about 70%; inactive means the rest.

The nature of assay [1]: NCI Yeast Anticancer Drug Screen. Data for the rad50 strain (AID 155).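 Further: 0% = growth of vehicle-only cultures of the same strain.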 Conditions: S. cerevisiae rad50 strain growth inhibition, active compounds read high. In short, it runs like this:
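Growth of the mutant yeast was measured after compound exposure and referenced to vehicle-treated cultures.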

Assay [2] in a line: NCI Yeast Anticancer Drug Screen. Data for the mec2-1 strain (AID 157). The conditions noted are these: S. cerevisiae mec2-1 strain, active compounds read high. In short, it runs like this:
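Strain: mec2-1 (DNA repair/cell cycle alteration). Compound exposure, then growth measured; inhibition expressed relative to vehicle.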

Assay [3] in a line: NCI Yeast Anticancer Drug Screen. Data for the sgs1 mgt1 strain (AID 161).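 Further: 0% = growth of cultures given vehicle only.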 Conditions: S. cerevisiae sgs1 mgt1 strain, active compounds read high. In short, it runs like this:
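Read-out: growth inhibition vs vehicle controls. Cells: mutant yeast strain deficient in DNA damage repair.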

Assay [4] can be described thus: NCI Yeast Anticancer Drug Screen. Data for the cln2 rad14 strain (AID 165).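 Further: 0% = growth equal to vehicle treated cultures.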 The conditions noted are these: S. cerevisiae cln2 rad14 strain, active compounds read high. In short, it runs like this:
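Compounds are applied to the cln2 rad14 yeast strain, and growth is then compared with that of vehicle-treated cultures to give inhibition.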

A short description of assay [5]: NCI Yeast Anticancer Drug Screen. Data for the bub3 strain (AID 167). The conditions noted are these: S. cerevisiae bub3 mutant strain, active compounds read high. In short, it runs like this: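 Whole-cell yeast assay. The mutant strain was incubated with compounds, and growth inhibition was determined by comparison with vehicle-treated cells.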
Assay [6] in a line: NCI Yeast Anticancer Drug Screen. Data for the mlh1 rad18 strain (AID 175). Conditions: S. cerevisiae mlh1 rad18 strain growth inhibition, active compounds read high. In short, it runs like this:
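Read-out is yeast growth inhibition, calculated against vehicle-only controls. The compound was applied to a strain engineered with DNA damage repair alterations.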

Where [7] appears, read: at 5.0 µM (retest, dose inferred, filed as 0.5).
The mark [8] stands for this setting: at 50.0 µM (retest, dose inferred, filed as 5.0).

Regarding `COC(=O)c1c(C)cccc1C(=O)c1ccc(C)cc1C`, the growth inhibition in assay [1] (setting [7]) was -14%; in assay [1] (setting [8]), -4%; in assay [1] (at 50.0 µM) it was 2.4%; in assay [2] (setting [7]), -10%; in assay [2] (setting [8]) it was -3%; in assay [2] (at 50.0 µM), -0.1%. For the same compound, the growth inhibition in assay [3] (setting [7]) was -4%; in assay [3] (setting [8]), 9%; in assay [3] (at 50.0 µM), 10.6%; in assay [4] (setting [7]), -38%; in assay [4] (setting [8]), -7%; in assay [4] (at 50.0 µM) it was 2.75%. In addition, the growth inhibition was -2% in assay [5] (setting [7]); -16% in assay [5] (setting [8]); 5.05% in assay [5] (at 50.0 µM); -11% in assay [6] (setting [7]); 21% in assay [6] (setting [8]); 23.4% in assay [6] (at 50.0 µM).

On to `O=C1C=CC2=Nc3ccccc3CCC2=C1`, for which the growth inhibition in assay [1] (setting [7]) is -151%; in assay [1] (setting [8]), 95% (active); in assay [1] (at 50.0 µM) it was 90% (active); in assay [2] (setting [7]) it was -57%; in assay [2] (setting [8]) it was 95% (active); in assay [2] (at 50.0 µM), 99% (active). The growth inhibition in assay [3] (setting [7]) was -63%; in assay [3] (setting [8]) it was 95% (active); in assay [3] (at 50.0 µM), 87.7% (active); in assay [4] (setting [7]), -52%; in assay [4] (setting [8]), 86% (active); in assay [4] (at 50.0 µM), 88.9% (active). The growth inhibition in assay [5] (setting [7]) is -67%; in assay [5] (setting [8]), 97% (active); in assay [5] (at 50.0 µM), 98.8% (active); in assay [6] (setting [7]), -115%; in assay [6] (setting [8]) it was 97% (active); in assay [6] (at 50.0 µM), 95.1% (active).

In the case of `CC(C)/C(Cl)=N\OC(=O)Nc1ccc(S(N)(=O)=O)cc1`, the growth inhibition in assay [1] (setting [7]) is 15%; in assay [1] (setting [8]), 30%; in assay [1] (at 50.0 µM), 12.7%; in assay [2] (setting [7]) it was 26%; in assay [2] (setting [8]), 28%; in assay [2] (at 50.0 µM) it was 18.8%. For the same compound, the growth inhibition in assay [3] (setting [7]) was 2%; in assay [3] (setting [8]), -23%; in assay [3] (at 50.0 µM) it was 68%; in assay [4] (setting [7]) it was 21%; in assay [4] (setting [8]) it was 33%; in assay [4] (at 50.0 µM), 45%. Also, the growth inhibition in assay [5] (setting [7]) was 7%; in assay [5] (setting [8]), 26%; in assay [5] (at 50.0 µM), 77.2% (active); in assay [6] (setting [7]), 22%; in assay [6] (setting [8]) it was 38%; in assay [6] (at 50.0 µM) it was -38.8%.

As to `CCOC(=O)c1c(-c2ccccc2)csc1NC(=O)CBr`, the growth inhibition in assay [1] (setting [7]) was 22%; in assay [1] (setting [8]), 98% (active); in assay [1] (at 50.0 µM) it was 99.1% (active); in assay [2] (setting [7]), 11%; in assay [2] (setting [8]) it was 99% (active); in assay [2] (at 50.0 µM), 98.3% (active). In addition, the growth inhibition in assay [3] (setting [7]) was 30%; in assay [3] (setting [8]) it was 99% (active); in assay [3] (at 50.0 µM), 52.5%; in assay [4] (setting [7]) it was 3%; in assay [4] (setting [8]) it was 98% (active); in assay [4] (at 50.0 µM), 91.8% (active). The growth inhibition was 7% in assay [5] (setting [7]); 97% (active) in assay [5] (setting [8]); 94.2% (active) in assay [5] (at 50.0 µM); 49% in assay [6] (setting [7]); 98% (active) in assay [6] (setting [8]); 99.2% (active) in assay [6] (at 50.0 µM).
